The values that follow come from PubChem BioAssay (NCATS).

Experiment [1] is described as follows: Quantitative High-Throughput drug screen in 47 multiple myeloma cell lines against the NCATS MIPE library collection: FR4_PLB cell viability assay (AID 1918924; note: nearly all actives have a fitted effect of over 35% in size; note: potency is the fitted concentration of half-maximal effect). Put shortly:
(§1)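 We plated 500 myeloma cells per well, pinned in MIPE 4.0 compounds, and incubated for 48 hours at 37C. ATP was then quantified with CellTiter-Glo, with DMSO and media-only wells defining 100% and 0%.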

Experiment [2] is described as follows: Quantitative High-Throughput drug screen in 47 multiple myeloma cell lines against the NCATS MIPE library collection: Delta47_JCRB cell viability assay (AID 1918925; note: nearly all actives have a fitted effect of over 45% in size; note: potency is the fitted concentration of half-maximal effect). In a few lines:
(§2)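 qHTS of the MIPE 4.0 collection: 500 myeloma cells/well, 48 h drug exposure at 37C in 5% CO2, then CellTiter-Glo for 5 min at room temperature before luminescence reading.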

Experiment [3] is described as follows: Quantitative High-Throughput drug screen in 47 multiple myeloma cell lines against the NCATS MIPE library collection: EJM_DSMZ cell viability assay (AID 1918926; note: nearly all actives have a fitted effect of over 30% in size; note: potency is the fitted concentration of half-maximal effect). Put shortly: as §2
The nature of experiment [4]: Quantitative High-Throughput drug screen in 47 multiple myeloma cell lines against the NCATS MIPE library collection: ARP1_JJKsccF8 cell viability assay (AID 1918928; note: nearly all actives have a fitted effect of over 40% in size; note: potency is the fitted concentration of half-maximal effect). In a few lines: (§3)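 Viability screen: myeloma cells (500/well) incubated 48 h at 37 °C, humidified 5% CO2, with pinned library compounds; CellTiter-Glo added, luminescence read; DMSO wells set 100%, medium-only wells 0%.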

Experiment [5] in a line: Quantitative High-Throughput drug screen in 47 multiple myeloma cell lines against the NCATS MIPE library collection: ARD_JJKsccE7 cell viability assay (AID 1918929; note: potency is the fitted concentration of half-maximal effect). Put shortly: as §2
Experiment [6] can be described thus: Quantitative High-Throughput drug screen in 47 multiple myeloma cell lines against the NCATS MIPE library collection: Karpas620_DSMZ cell viability assay (AID 1918959). Note: nearly all actives have a fitted effect of over 30% in size. Note: potency is the fitted concentration of half-maximal effect. Put shortly:
as §1

A short description of experiment [7]: Quantitative High-Throughput drug screen in 47 multiple myeloma cell lines against the NCATS MIPE library collection: KMM1_JCRB cell viability assay (AID 1918960). Note: nearly all actives have a fitted effect of over 30% in size. Note: potency is the fitted concentration of half-maximal effect. In a few lines: as §3
A short description of experiment [8]: Quantitative High-Throughput drug screen in 47 multiple myeloma cell lines against the NCATS MIPE library collection: JIM3_ECACC cell viability assay (AID 1918963; note: nearly all actives have a fitted effect of over 35% in size; note: potency is the fitted concentration of half-maximal effect). Put shortly: as §1
The nature of experiment [9]: Quantitative High-Throughput drug screen in 47 multiple myeloma cell lines against the NCATS MIPE library collection: H1112_PLB cell viability assay (AID 1918967; note: nearly all actives have a fitted effect of over 30% in size). Put shortly: as §2
Experiment [10] is described as follows: Quantitative High-Throughput drug screen in 47 multiple myeloma cell lines against the NCATS MIPE library collection: KMS27_JCRB cell viability assay (AID 1918970). Note: nearly all actives have a fitted effect of over 30% in size. Note: potency is the fitted concentration of half-maximal effect. In a few lines: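 ATP-based viability (CellTiter-Glo luminescence) is measured in cells treated 48 h with approved and investigational drugs at 37 °C. Controls are DMSO-only wells for full viability and media-only wells for none.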

Experiment [11] in a line: Quantitative High-Throughput drug screen in 47 multiple myeloma cell lines against the NCATS MIPE library collection: JIM1_ECACC cell viability assay (AID 1918964; note: potency is the fitted concentration of half-maximal effect). In a few lines: as §2
Experiment [12] is described as follows: Quantitative High-Throughput drug screen in 47 multiple myeloma cell lines against the NCATS MIPE library collection: Karpas25_ECACC cell viability assay (AID 1918968; note: nearly all actives have a fitted effect of over 35% in size; note: potency is the fitted concentration of half-maximal effect). Put shortly:
as §2

Experiment [13] can be described thus: Quantitative High-Throughput drug screen in 47 multiple myeloma cell lines against the NCATS MIPE library collection: AMO1_DSMZ cell viability assay (AID 1918927; note: nearly all actives have a fitted effect of over 30% in size; note: potency is the fitted concentration of half-maximal effect). In a few lines: as §2
Experiment [14] in a line: Quantitative High-Throughput drug screen in 47 multiple myeloma cell lines against the NCATS MIPE library collection: INA6_PLB cell viability assay (AID 1918965; note: nearly all actives have a fitted effect of over 55% in size; note: potency is the fitted concentration of half-maximal effect). In a few lines:
(§4)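 Viability readout: CellTiter-Glo luminescence following 5 min room-temperature incubation with reagent. Prior exposure: 48 h, 37C, humidified 5% CO2, 500 cells per well.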

Experiment [15] can be described thus: Quantitative High-Throughput drug screen in 47 multiple myeloma cell lines against the NCATS MIPE library collection: KHM11_PLB cell viability assay (AID 1918962). Note: nearly all actives have a fitted effect of over 35% in size. Note: potency is the fitted concentration of half-maximal effect. Put shortly:
as §1

A short description of experiment [16]: Quantitative High-Throughput drug screen in 47 multiple myeloma cell lines against the NCATS MIPE library collection: Karpas417_ECACC cell viability assay (AID 1918961). Note: potency is the fitted concentration of half-maximal effect. As to conditions: Karpas417 myeloma viability, CellTiter-Glo ATP luminescence, 48 h; viability (% of DMSO): at 45.8 µM (top of the series). In a few lines:
as §4
(ATP-based viability assays read luminescence as a measure of living cells.)

Experiment [17] can be described thus: Quantitative High-Throughput drug screen in 47 multiple myeloma cell lines against the NCATS MIPE library collection: JJN3_DSMZ cell viability assay (AID 1918966; note: nearly all actives have a fitted effect of over 50% in size; note: potency is the fitted concentration of half-maximal effect). Put shortly:
as §2

Results filed as inconclusive are left out. Active and inactive are the calls of the source. Calls come from the whole dose curve; as a rule, active = well fitted curve in the direction sought with a large enough effect; inconclusive = small, poorly fitted or top-dose-only effect, or another doubt; inactive = no such curve, though single readings can be large; an effect the other way counts as inactive or inconclusive.

For the compound `O=C(CCc1ccc(O)cc1)c1c(O)cc(O)cc1O[C@@H]1O[C@H](CO)[C@H](O)[C@H](O)[C@H]1O`, the Potency entry in [1], in [2], in experiment [3], in [4], in experiment [5] and in [6] was “inactive” each time. Also, the Potency entry in experiment [7], in experiment [8], in experiment [9] and in [10] was “inactive” each time.
Regarding `O=C(OCC#CCSc1nnc(-c2cccc3ccccc23)o1)c1cc2ccccc2s1`, the Potency result in experiment [1], in experiment [2], in [5], in [6], in experiment [7] and in [11] was “inactive” in each case. In addition, the Potency entry in [9], in [12] and in [10] was “inactive” in each case. In addition, in experiment [3], the Potency was 23.5 µM (active).
Regarding `CCOC1OC(=O)C[C@H]1NC(=O)[C@@H]1CCCN1C(=O)[C@@H](NC(=O)c1ccc(N)c(Cl)c1)C(C)(C)C` (some centres not stated), the Potency result in experiment [1], in experiment [2], in [3], in [14] and in experiment [9] was “inactive” in each case. Moreover, the Potency in experiment [13] is 18.7 µM (active); in experiment [5], 20.9 µM (active); in experiment [7], 29.6 µM (active); in [10], 5.26 µM (active).
`NC1CCC(Nc2nc(Nc3ccc(C(=O)N4CCCCC4)cc3)c3ncn(-c4cccc(F)c4)c3n2)CC1` (configuration not stated): the Potency result in [1], in experiment [3], in [13], in experiment [4], in experiment [5] and in experiment [6] was “inactive” in each case. Also, the Potency entry in experiment [7], in experiment [9] and in experiment [12] was “inactive” each time.
Regarding `Cc1cnc(C(=O)O)c[n+]1[O-]`, the Potency result in [1], in experiment [3], in experiment [13], in experiment [5], in experiment [6] and in [7] was “inactive” each time. Besides, the Potency result in experiment [15], in [8], in [14], in experiment [9], in experiment [12] and in experiment [10] was “inactive” each time.
As to `O=C1NC(=O)C(=Cc2cccc(C(F)(F)F)c2)S1`, the Potency entry in experiment [1] is “inactive”. Also, in [3], the Potency was 20.9 µM (active).
As for `Nc1nc(F)nc2c1ncn2[C@@H]1O[C@H](COP(=O)(O)O)[C@@H](O)[C@H]1O`, the Potency in [1] was 1.87 µM (active); in [5], 0.0019 µM (active); in experiment [6] it was 18.7 µM (active); in experiment [16] it was 4.18 µM (active); in experiment [12], 13.2 µM (active). For the same compound, the Potency result in [7], in experiment [8], in experiment [14], in experiment [17], in [9] and in experiment [10] was “inactive” in each case.
On to `C[C@]12CC[C@@H]3c4ccc(O)cc4C[C@@H](CCCCCCCCCS(=O)CCCC(F)(F)C(F)(F)F)[C@H]3[C@H]1CC[C@H]2O` (some centres not stated), for which the Potency entry in [1], in [13], in experiment [5], in [6], in [7] and in experiment [15] was “inactive” each time. Further, the Potency entry in experiment [8], in experiment [11], in [14], in experiment [9], in experiment [12] and in [10] was “inactive” each time.
Regarding `Nc1ncnc2ccccc12`, the Potency entry in experiment [1], in experiment [4], in [5], in experiment [6], in [7] and in experiment [8] was “inactive” each time. The Potency entry in experiment [11], in experiment [14], in [17] and in experiment [10] was “inactive” throughout.
As to `Clc1cc(Cl)cc(CNc2ncncc2-c2ccc3c(c2)OCO3)c1`, the Potency was 14.8 µM (active) in [1]; 11.8 µM (active) in [2]; 7.43 µM (active) in [13]; 16.6 µM (active) in experiment [5]; 16.6 µM (active) in experiment [8]; 16.6 µM (active) in experiment [14]. The Potency in experiment [10] was 18.7 µM (active).
On to `CO[C@@H](C(=O)N1Cc2[nH]nc(NC(=O)c3ccc(N4CCN(C)CC4)cc3)c2C1)c1ccccc1`, for which the Potency in experiment [1] was 23.5 µM (active); in [2], 6.62 µM (active); in experiment [13], 4.69 µM (active); in experiment [5] it was 26.4 µM (active); in experiment [7] it was 7.43 µM (active); in [15], 10.5 µM (active). Further, the Potency in experiment [8] was 4.69 µM (active); in experiment [11], 16.6 µM (active); in experiment [14] it was 0.372 µM (active); in experiment [17] it was 23.5 µM (active); in experiment [12], 16.6 µM (active); in experiment [10], 23.5 µM (active).
For the compound `C[N+](C)(C)CC(=O)O`, the Potency entry in [1], in experiment [3], in experiment [5], in [7], in [15] and in experiment [9] was “inactive” each time.
In the case of `O=c1c(-c2ccc(O)cc2)coc2cc(O)ccc12`, the Potency entry in experiment [1], in experiment [3], in [13], in [5], in [7] and in experiment [8] was “inactive” throughout. The Potency result in [11], in experiment [14], in [9], in experiment [12] and in experiment [10] was “inactive” in each case.
`OC[C@H]1O[C@@H](Oc2cc(O)cc(C=Cc3ccc(O)cc3)c2)[C@H](O)[C@@H](O)[C@H]1O`: the Potency result in experiment [1], in [13], in [6], in experiment [8] and in [10] was “inactive” each time. Moreover, the Potency in experiment [3] was 4.69 µM (active).
In the case of `CN(C)CCC=C1c2ccccc2COc2ccc(CC(=O)O)cc21`, the Potency result in [1], in experiment [3], in [13], in experiment [4], in experiment [5] and in [6] was “inactive” each time. The Potency result in experiment [11] and in [10] was “inactive” in each case.
As for `CC#CCn1c(N2CCC[C@@H](N)C2)nc2c1c(=O)n(Cc1nc(C)c3ccccc3n1)c(=O)n2C`, the Potency entry in [1], in [3], in [13], in experiment [5], in experiment [6] and in [7] was “inactive” each time. For the same compound, the Potency result in experiment [15] and in experiment [10] was “inactive” each time. Moreover, the Potency in experiment [4] is 2.96 µM (active); in experiment [12], 14.8 µM (active).
Take `O=c1cc(-c2ccccc2)oc2cc(O)cc(O)c12`: the Potency result in [1], in [3] and in [9] was “inactive” in each case. The Potency was 16.6 µM (active) in [13], 26.4 µM (active) in experiment [5], 20.9 µM (active) in experiment [7] and 16.6 µM (active) in experiment [8].
